Measurements from publication PMC7819943, “Rice protein-binding microarrays: a tool to detect cis-acting elements near promoter regions in rice”.
The full ranking holds about 39,000 sequences; the median of “fluorescence intensity (a.u.)” is about 4,300, and the highest 2% start at about 39,000. The sample holds the highest values, similar sequences and a random draw of the others, so the mix is not that of the screen.

target: T1, OsSMF1 (Oryza sativa, UniProt Q6ZLB0 1-436); experiment: protein-binding microarray (RPBM); PBS, 2% BSA, 51.3 ng/ul salmon testes DNA, 50 uM zinc acetate, 200 nM TF, 25 C, 1 h; high values mean tight binding; details: protein: recombinant; tags: N-terminal polyhistidine and DsRed monomer fusion (pET32a); chain copies: 2; label: CyDye5-dUTP incorporated in the synthesized complementary strand; 3' TTTTT single-stranded linker to array surface; dsDNA, one strand shown
T1 sequence: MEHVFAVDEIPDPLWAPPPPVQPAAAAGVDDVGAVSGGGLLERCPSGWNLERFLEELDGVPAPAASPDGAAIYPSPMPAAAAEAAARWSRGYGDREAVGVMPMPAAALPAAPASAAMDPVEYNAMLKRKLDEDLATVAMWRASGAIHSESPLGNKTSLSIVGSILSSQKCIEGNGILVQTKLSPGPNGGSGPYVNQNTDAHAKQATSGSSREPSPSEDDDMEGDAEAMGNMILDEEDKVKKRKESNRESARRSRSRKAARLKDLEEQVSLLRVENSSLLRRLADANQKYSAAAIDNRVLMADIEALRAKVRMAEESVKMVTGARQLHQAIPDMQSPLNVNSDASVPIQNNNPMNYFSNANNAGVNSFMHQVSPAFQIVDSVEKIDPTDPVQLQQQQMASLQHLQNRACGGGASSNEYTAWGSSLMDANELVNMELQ
Summary of the method: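 An Axon 4000B scanner gave the binding signal as per-feature fluorescence intensity in arbitrary units. This followed washing of a custom Agilent array that had been incubated for 1 h at 25 °C with 200 nM protein in PBS, 2% BSA, salmon testes DNA and 50 µM zinc acetate. The proteins were transcription factors fused at the N-terminus to polyhistidine and DsRed, expressed in E. coli BL21-CodonPlus and purified on Ni–NTA.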

| Sequence | binding signal |
| --- | --- |
| TTATTATTAGTAAATATGTAGTTTTACGATATTTAGTCTTCGGAGTCACCTAGTGCAG | 44400 fluorescence intensity (a.u.) |
| GTGTTTATATAAGTGTTTGCATATGTACTATGTTTTAATACGGAGTCACCTAGTGCAG | 3730 fluorescence intensity (a.u.) |
| AGCAAAGCTGCCAGAGCACGGCACAGCACACAGGTGACGGCGGAGTCACCTAGTGCAG | 3450 fluorescence intensity (a.u.) |
| CTCCGATGGAAGCCACGTCCTGTCCAATTCCCAAACTAACCGGAGTCACCTAGTGCAG | 4220 fluorescence intensity (a.u.) |
| GACCAAGATGACAAAGATTACTATTATACTGATGATAACCCGGAGTCACCTAGTGCAG | 34100 fluorescence intensity (a.u.) |
| GTGGTGTTACGCTACTCGTGCAGTAGTGCCTCATCATGGGCGGAGTCACCTAGTGCAG | 3500 fluorescence intensity (a.u.) |
| CATGCCAGGTCAGTCGGCATCCATGAAGACTGCACTGCACCGGAGTCACCTAGTGCAG | 42600 fluorescence intensity (a.u.) |
| TGTTTACGTCCAACGTTTAACCGCTCGTCTTATTTGAAATCGGAGTCACCTAGTGCAG | 21000 fluorescence intensity (a.u.) |
| ACGGGCACGACGACCGTCGTGCTCACGGCCGCCGACGTCGCGGAGTCACCTAGTGCAG | 4140 fluorescence intensity (a.u.) |
| TGGATTTTGCACCGATCGCACCACGTCTCCGTCTGTTTGCCGGAGTCACCTAGTGCAG | 4240 fluorescence intensity (a.u.) |
| AAAGGGCAGGCACATCGCTTTCGGGCCCTGTCACGTACCCCGGAGTCACCTAGTGCAG | 3920 fluorescence intensity (a.u.) |
| CAGATCGGCAGACCAGACCACGTGTACACCCAACACGAGGCGGAGTCACCTAGTGCAG | 8390 fluorescence intensity (a.u.) |
| TGTTAAATTCGTCTCGCAAAATAGCCTAAGGGTTATAGAACGGAGTCACCTAGTGCAG | 40500 fluorescence intensity (a.u.) |
| TGGAGGGCAGTTTCGCTGACGTGGCGGTGTTGACCTAGTGCGGAGTCACCTAGTGCAG | 34200 fluorescence intensity (a.u.) |
| CACGGACGCAAGGGGCCTGCTAAGCCTCTACAACGCAGCGCGGAGTCACCTAGTGCAG | 41800 fluorescence intensity (a.u.) |
| CTATTAGAATATTTTATAATAGTTAATAGTTAATTAATTACGGAGTCACCTAGTGCAG | 39700 fluorescence intensity (a.u.) |
| CATAGATTAATATGAAATATATAACTCCACAAATATGCAACGGAGTCACCTAGTGCAG | 3500 fluorescence intensity (a.u.) |
| TTATACATGCTCACGTGGCTATGTCATTGCCCTGGGTGGGCGGAGTCACCTAGTGCAG | 12000 fluorescence intensity (a.u.) |
| AAGGTAGAGTCAAATAGAAGCTCTATATCATGTAGACACTCGGAGTCACCTAGTGCAG | 3360 fluorescence intensity (a.u.) |
| TGCCAAATGTTGAAACACTTACAGTAGCATCTAATGAAGTCGGAGTCACCTAGTGCAG | 16000 fluorescence intensity (a.u.) |
| CCACTGGACCATAACTGGGCCCAGCACACAGAAACAAATCCGGAGTCACCTAGTGCAG | 44700 fluorescence intensity (a.u.) |
| GAGAAAGGGTGTTGACGTGGCATCCTGACATGTGGGGTCCCGGAGTCACCTAGTGCAG | 15100 fluorescence intensity (a.u.) |

| Sequence | binding signal |
| --- | --- |
| CGGTATCGACGCAGCGTCTGAATGCAAGGGCCCGTGGTCACGGAGTCACCTAGTGCAG | 27400 fluorescence intensity (a.u.) |
| ACGGACGGGCGTCGGCGCGGGCGATGACGGACTGACGACGCGGAGTCACCTAGTGCAG | 3490 fluorescence intensity (a.u.) |
| AACTGGAACCCTTAGCCACTGTGAGGTGTACATCTGACAACGGAGTCACCTAGTGCAG | 4990 fluorescence intensity (a.u.) |
| TTCACGCCCTGTAACATCGTGTGCATCCATCCCTCCACCGCGGAGTCACCTAGTGCAG | 4190 fluorescence intensity (a.u.) |
| GAGAGAGAGAGGGGACCAACTGAAAAGAGAGAGAAGCTAGCGGAGTCACCTAGTGCAG | 31200 fluorescence intensity (a.u.) |
| CCAGTTTTGTCCACGTGGCAGCTGACTCACGGTGGGACCCCGGAGTCACCTAGTGCAG | 29200 fluorescence intensity (a.u.) |
| GATTCTTCTATGTGGCATGAGGTAACCCTGGGTCGGCTTGCGGAGTCACCTAGTGCAG | 4110 fluorescence intensity (a.u.) |
| TAGTTCTGAAGTCTGAAATCCTTGCGGTCCTTCACCGCCTCGGAGTCACCTAGTGCAG | 55000 fluorescence intensity (a.u.) |
| CATTTTGTACTTTGACAAGTATTTAATATTTGCCAGTAGTCGGAGTCACCTAGTGCAG | 65100 fluorescence intensity (a.u.) |
| TTTTAATTCAAATGCCACCTAAGCGCCACGTCAACCCTATCGGAGTCACCTAGTGCAG | 23500 fluorescence intensity (a.u.) |
| ACATCCACAACCATCTCCACCTCACCTCGTCCATCGTCTCCGGAGTCACCTAGTGCAG | 6010 fluorescence intensity (a.u.) |
| CCCAATCCGAACGGGACAGCTGCCCACGTGCGACCCATGTCGGAGTCACCTAGTGCAG | 4920 fluorescence intensity (a.u.) |
| AGACCCAAGTCACTCTCTCCGCTCCAGTCTCCACTCTCCACGGAGTCACCTAGTGCAG | 23100 fluorescence intensity (a.u.) |
| CATCCCCAAACTCCGCCGCCGCCGCCGTCACCGCCGCTCGCGGAGTCACCTAGTGCAG | 3700 fluorescence intensity (a.u.) |
| CCGAAGGAGTACGTGCCAAGTCGGCCCATCAGGCCCACGTCGGAGTCACCTAGTGCAG | 4010 fluorescence intensity (a.u.) |
| TGCGCGTCCTGCTCGCCGCTGCCCTCGCTGAGGAGCTCTCCGGAGTCACCTAGTGCAG | 63600 fluorescence intensity (a.u.) |
| GTAGAAAGCAGGGATAAAGTATTGGTGGAGATGTCACGCCCGGAGTCACCTAGTGCAG | 3560 fluorescence intensity (a.u.) |
| CACAGGCAGGCCTGCAACATGCGTCACGCAGACTTTGATGCGGAGTCACCTAGTGCAG | 4140 fluorescence intensity (a.u.) |
| ATACTTCCATTTGTGCCATACATTTTGTCATTTCGACCTGCGGAGTCACCTAGTGCAG | 3330 fluorescence intensity (a.u.) |
| CCGAGCCACGTCGCGCCGCCGCCGCTGCTGTGCCGCCGCGCGGAGTCACCTAGTGCAG | 5650 fluorescence intensity (a.u.) |
| CACCCACGAGCACACCCGTACCAGGGGACGAGGAGGTGGACGGAGTCACCTAGTGCAG | 38300 fluorescence intensity (a.u.) |
